Results on nine molecules are retold here after PubChem BioAssay (EPA / NIEHS).

Each structure is given as a SMILES string. Where “and” joins values, the source holds several entries; their conditions need not be identical. Equal values may be shown once. Inconclusive results are not listed. A structure can be active in one record and inactive in another. Calls of active or inactive are those of the source. The calls were made as follows, unless noted: active = hit-call score of the fitted dose curve at least 0.9, where 1 is the maximum; inactive = score below 0.9.

Assay [1] is described as follows: BSK_LPS_PGE2: BioMAP Diversity Plus: LPS Assay for Prostaglandin E2 (PGE2) Biomarker Activity (AID 2283082). The note with it: primary human HUVEC with PBMC; actives raise or lower the signal. The method in brief: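 Compounds were added to the LPS co-culture of endothelium and PBMC, and PGE2 was measured by ELISA after 24 h. Responses in either direction were fitted with DMSO as baseline.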

Read-out in assay [2]: Tissue Factor, F3 (gene 2152)
As to the kind of experiment: BSK_LPS_TissueFactor: BioMAP Diversity Plus: LPS Assay for Tissue Factor Biomarker Activity (AID 2283084). The note with it: primary human HUVEC with PBMC; actives raise or lower the signal. The method in brief: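 HUVEC/PBMC co-culture, LPS-activated; CD142 ELISA read 24 h post-dose; bidirectional curve fit vs DMSO negative control.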

Read-out in assay [3]: Vascular cell adhesion molecule 1 (VCAM1), VCAM1 (gene 7412)
As to the kind of experiment: BSK_LPS_VCAM1: BioMAP Diversity Plus: LPS Assay for Vascular cell adhesion molecule 1 (VCAM1) Biomarker Activity (AID 2283086). The note with it: primary human HUVEC with PBMC; actives raise or lower the signal. In outline: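 Cells are dosed in an LPS-stimulated endothelial/mononuclear co-culture and, after 24 h, VCAM-1 is quantified by ELISA. Activity in either direction is fitted relative to the DMSO negative control.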

Read-out in another assay: CD38, CD38 (gene 952)
As to the kind of experiment: BSK_SAg_CD38: BioMAP Diversity Plus: SAg Assay for CD38 Biomarker Activity (AID 2283087). The note with it: primary human HUVEC with PBMC; actives raise or lower the signal. In outline:
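CD38 quantified by ELISA (fluorescence) in a superantigen-activated endothelial cell–PBMC co-culture at 24 h post-dose. Activity fitted in both directions relative to DMSO; parallel SRB and Alamar Blue cytotoxicity read-outs.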

Read-out in another assay: CD40, CD40 (gene 958)
As to the kind of experiment: BSK_SAg_CD40: BioMAP Diversity Plus: SAg Assay for CD40 Biomarker Activity (AID 2283088). The note with it: primary human HUVEC with PBMC; actives raise or lower the signal. The method in brief:
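HUVEC/PBMC co-culture, 24 h post-dose; CD40 by ELISA, fluorescence intensity; bidirectional fit vs DMSO negative control.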

Read-out in the next assay: CD69, CD69 (gene 969)
Nature of the assay: BSK_SAg_CD69: BioMAP Diversity Plus: SAg Assay for CD69 Biomarker Activity (AID 2283089).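 As to AC50: cell surface CD69 protein quantified by ELISA with fluorescence detection.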 The note with it: primary human HUVEC with PBMC; actives raise or lower the signal. In outline: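 HUVEC co-cultured with PBMC were dosed with chemical, and CD69 was measured by ELISA with fluorescence read-out 24 h later. Bidirectional curve fitting used DMSO as negative control and activity baseline.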

Read-out in assay [4]: Monocyte Chemoattractant Protein-1 (MCP1), CCL2 (gene 6347)
As to the kind of experiment: BSK_SAg_MCP1: BioMAP Diversity Plus: SAg Assay for Monocyte Chemoattractant Protein-1 (MCP1) Biomarker Activity (AID 2283090). The note with it: primary human HUVEC with PBMC; actives raise or lower the signal. In outline: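 Values derive from bidirectional fitting of ELISA-measured MCP1 against DMSO controls. Readings were taken 24 h after dosing human vascular endothelial cells co-cultured with peripheral blood mononuclear cells under superantigen stimulation.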

Read-out in assay [5]: E-selectin (Homo sapiens) (UniProt P16581)
As to the kind of experiment: BSK_SAg_Eselectin: BioMAP Diversity Plus: SAg Assay for Eselectin Biomarker Activity (AID 2283091). The note with it: primary human HUVEC with PBMC; actives raise or lower the signal. The method in brief:
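E-selectin ELISA readout at 24 h post-dosing in human umbilical vein endothelial cell/PBMC co-culture; gain or loss of signal fitted relative to DMSO baseline.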

Read-out in assay [6]: Monokine induced gamma interferon (MIG), CXCL9 (gene 4283)
Nature of the assay: BSK_SAg_MIG: BioMAP Diversity Plus: SAg Assay for Monokine induced gamma interferon (MIG) Biomarker Activity (AID 2283092). The note with it: primary human HUVEC with PBMC; actives raise or lower the signal. The method in brief: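 HUVEC plus human PBMC co-culture, chemicals dosed and MIG (CXCL9) quantified by ELISA at 24 h. Bidirectional curve fitting against DMSO as negative control and baseline, so both gain and loss of signal count as activity.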

Assay [7] is described as follows: BSK_SAg_PBMCCytotoxicity: PBMC Cytotoxicity Assessment in the BioMAP Diversity Plus: SAg Assay (AID 2283093).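 Also: PBMC viability measured as Alamar Blue reduction fluorescence at 546/580 nm; fitted both ways against DMSO so a hit may be loss or gain of signal.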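 As to AC50: PBMC superantigen activated with SEB plus TSST-1 one hour after compound addition.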 The note with it: primary human HUVEC with PBMC. In outline: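 Alamar Blue reduction (6 h, ex/em 546/580 nm) read after 90 h culture of PBMC pre-dosed 1 h then stimulated with SEB plus TSST-1, 20 ng/mL each. Gain or loss of signal fitted relative to DMSO.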

Read-out in assay [8]: Interleukin-8 (IL8), CXCL8 (gene 3576)
As to the kind of experiment: BSK_SAg_IL8: BioMAP Diversity Plus: SAg Assay for Interleukin-8 (IL8) Biomarker Activity (AID 2283094). The note with it: primary human HUVEC with PBMC; actives raise or lower the signal. The method in brief:
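Chemicals were dosed onto a human endothelial–PBMC co-culture, and IL-8 was quantified by ELISA after 24 h. Both increases and decreases were fitted relative to DMSO.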

A short description of assay [9]: BSK_SAg_Proliferation: Cell Proliferation Assessment in the BioMAP Diversity Plus: SAg Assay (AID 2283095).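 Also: relative cell number as total protein by SRB absorbance in sub-confluent culture.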 The note with it: primary human HUVEC with PBMC. The method in brief:
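Absorbance of sulforhodamine B at 560 nm reports total protein in a human vascular endothelial/PBMC co-culture after 96 h chemical exposure. Gain or loss of signal is fitted in both directions against DMSO.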

A short description of assay [10]: BSK_SAg_SRB: Viability Assessment in the BioMAP Diversity Plus: SAg Assay (AID 2283096).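 Also: cells read one day after compound addition; hits may be either gain or loss of signal compared with DMSO.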 The note with it: primary human HUVEC with PBMC. In outline:
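SRB absorbance at 560 nm served as the viability read-out. Cells (HUVEC plus peripheral blood mononuclear cells) were TCA-fixed and stained 24 h post-dosing; activity fitted in both directions against DMSO controls.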

Read-out in assay [11]: Tumor necrosis factor (Homo sapiens) (UniProt P01375)
Nature of the assay: BSK_LPS_TNFa: BioMAP Diversity Plus: LPS Assay for Tumour Necrosis Factor alpha (TNFa) Biomarker Activity (AID 2283085). The note with it: primary human HUVEC with PBMC; actives raise or lower the signal. In outline: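 Cells (umbilical vein endothelium plus peripheral blood mononuclear cells) were dosed with chemical, incubated 24 h, then TNFa was quantified by ELISA; values derive from bidirectional fitting with DMSO as baseline.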

For assay [12], the target named is human CYP19A1, CYP19A1 (gene 1588) (UniProt P11511). Nature of the assay: NVS_ADME_hCYP19A1: NovaScreen (NVS) CYP450-related Enzyme Activity (ADME) Assay for human CYP19A1 (AID 2283098; active = hit-call score of the fitted dose curve at least 0.9, where 1 is the maximum). In outline:
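Primary testing was in duplicate at a single 10 uM concentration, with actives followed up in concentration-response series. Fluorescence read-out of recombinant enzyme activity at 0.5 h, cell-free. Acetonitrile was the negative-control baseline.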

The target in assay [13] is human CYP2A6, CYP2A6 (gene 1548) (UniProt P11509). Nature of the assay: NVS_ADME_hCYP2A6: NovaScreen (NVS) CYP450-related Enzyme Activity (ADME) Assay for human CYP2A6 (AID 2283099; active = hit-call score of the fitted dose curve at least 0.9, where 1 is the maximum). In outline: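 Insect-cell-expressed human CYP2A6 enzyme activity measured by fluorescence intensity 0.5 hour post-dosing. Compounds screened at 10 uM in duplicate, then hits tested singly in concentration series (max 20 uM); acetonitrile baseline.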
Sequence of human CYP2A6, CYP2A6 (gene 1548) (P11509 whole entry, looked up): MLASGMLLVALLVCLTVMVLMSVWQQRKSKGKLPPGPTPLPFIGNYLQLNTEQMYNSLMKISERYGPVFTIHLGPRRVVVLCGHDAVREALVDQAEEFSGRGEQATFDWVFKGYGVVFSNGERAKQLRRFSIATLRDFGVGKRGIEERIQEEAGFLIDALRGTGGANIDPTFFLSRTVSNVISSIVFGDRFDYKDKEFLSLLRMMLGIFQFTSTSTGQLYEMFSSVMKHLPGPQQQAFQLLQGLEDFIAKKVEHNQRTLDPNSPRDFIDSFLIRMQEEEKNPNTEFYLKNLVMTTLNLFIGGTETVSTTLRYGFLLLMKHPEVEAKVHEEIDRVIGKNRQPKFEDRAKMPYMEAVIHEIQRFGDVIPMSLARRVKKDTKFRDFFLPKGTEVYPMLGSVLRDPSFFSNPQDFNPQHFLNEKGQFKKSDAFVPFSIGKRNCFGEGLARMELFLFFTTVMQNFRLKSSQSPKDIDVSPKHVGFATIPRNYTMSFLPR

Sequence of E-selectin (Homo sapiens) (P16581 whole entry, looked up): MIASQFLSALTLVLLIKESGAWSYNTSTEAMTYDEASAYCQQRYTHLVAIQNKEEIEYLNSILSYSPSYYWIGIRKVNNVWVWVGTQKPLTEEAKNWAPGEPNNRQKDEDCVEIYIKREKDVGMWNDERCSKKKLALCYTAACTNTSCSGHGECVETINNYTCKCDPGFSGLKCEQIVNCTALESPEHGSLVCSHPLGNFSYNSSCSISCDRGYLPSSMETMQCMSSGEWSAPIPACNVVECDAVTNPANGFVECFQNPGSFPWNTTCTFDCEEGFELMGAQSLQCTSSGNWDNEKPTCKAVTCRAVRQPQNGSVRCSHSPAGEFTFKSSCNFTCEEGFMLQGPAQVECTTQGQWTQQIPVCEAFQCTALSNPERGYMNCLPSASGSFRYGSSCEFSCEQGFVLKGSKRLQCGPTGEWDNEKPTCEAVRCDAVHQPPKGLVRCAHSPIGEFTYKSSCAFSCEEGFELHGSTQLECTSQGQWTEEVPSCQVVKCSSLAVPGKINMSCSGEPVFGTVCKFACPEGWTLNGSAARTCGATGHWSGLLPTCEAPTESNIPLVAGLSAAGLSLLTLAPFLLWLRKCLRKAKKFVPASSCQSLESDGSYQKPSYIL
Sequence of Tumor necrosis factor (Homo sapiens) (P01375 whole entry, looked up): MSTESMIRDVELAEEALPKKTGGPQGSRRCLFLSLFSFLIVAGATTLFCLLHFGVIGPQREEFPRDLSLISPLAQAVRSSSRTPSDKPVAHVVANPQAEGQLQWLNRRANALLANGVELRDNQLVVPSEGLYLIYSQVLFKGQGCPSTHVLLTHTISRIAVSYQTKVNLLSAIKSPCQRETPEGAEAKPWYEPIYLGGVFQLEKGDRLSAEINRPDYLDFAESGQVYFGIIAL
Sequence of human CYP19A1, CYP19A1 (gene 1588) (P11511 whole entry, looked up): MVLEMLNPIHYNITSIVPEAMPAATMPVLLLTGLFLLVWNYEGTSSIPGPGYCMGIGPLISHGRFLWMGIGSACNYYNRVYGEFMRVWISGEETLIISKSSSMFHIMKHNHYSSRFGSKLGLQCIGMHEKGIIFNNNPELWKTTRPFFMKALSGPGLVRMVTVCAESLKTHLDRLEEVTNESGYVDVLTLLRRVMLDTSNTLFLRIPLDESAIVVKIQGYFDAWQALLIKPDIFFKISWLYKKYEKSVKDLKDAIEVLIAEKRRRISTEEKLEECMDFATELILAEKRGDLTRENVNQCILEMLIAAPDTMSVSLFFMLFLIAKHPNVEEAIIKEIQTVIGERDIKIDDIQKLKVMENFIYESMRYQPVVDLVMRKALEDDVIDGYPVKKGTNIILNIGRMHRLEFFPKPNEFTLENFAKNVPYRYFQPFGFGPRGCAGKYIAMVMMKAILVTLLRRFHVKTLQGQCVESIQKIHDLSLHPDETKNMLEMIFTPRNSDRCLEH

Take `CCCSC(=O)N(CCC)CCC`: the outcome in assay [1] is “inactive”; in assay [2] it was “inactive”; in assay [3], “inactive”; in the assay with CD38, CD38 (gene 952), “inactive”; with CD40, CD40 (gene 958), “inactive”; with CD69, CD69 (gene 969) it was “inactive”. In addition, the outcome in assay [4], in assay [5], in [6], in assay [7], in assay [8] and in assay [9] was inactive. In assay [10], the outcome was inactive.

As to `Clc1ccccc1Cl`, the outcome in assay [1] was “inactive”; in assay [2], “inactive”; in assay [11], “inactive”; in assay [3], “inactive”; with CD38, CD38 (gene 952), “inactive”; in the assay with CD40, CD40 (gene 958), “inactive”. Also, the outcome with CD69, CD69 (gene 969) was “inactive”; in assay [4] it was “inactive”; in assay [5], “inactive”; in assay [6], “inactive”; in assay [7], “inactive”; in assay [8], “inactive”. Besides, the outcome in assay [9], in assay [10], in assay [12] and in [13] was inactive.

For `CCOc1cccc(C2(N3CCN(c4ccccc4)CC3)CCC(C)CC2)c1` (centres undefined), the outcome in assay [1] is “inactive”; in assay [2], “inactive”; in assay [11] it was “inactive”; in assay [3] it was “inactive”; with CD38, CD38 (gene 952) it was “inactive”; with CD40, CD40 (gene 958), “inactive”. Further, the outcome in the assay with CD69, CD69 (gene 969) is “inactive”; in assay [4], “inactive”; in assay [5] it was “inactive”; in assay [6], “inactive”; in assay [7] it was “inactive”; in assay [8], “inactive”. The result in assay [9] and in [10] was inactive.

On to `[As]#[In]`, for which the outcome in assay [1] was “inactive”; in [2], “inactive”; in [3], “inactive”; in the assay with CD38, CD38 (gene 952) it was “inactive”; in the assay with CD40, CD40 (gene 958), “inactive”; with CD69, CD69 (gene 969) it was “inactive”. In addition, the result in [4], in [5], in assay [6], in [7], in assay [8] and in assay [9] was inactive. Further, the outcome in assay [10] was inactive.

Turning to `O=C1CCCO1`, the outcome in assay [1] was “inactive”; in [2] it was “inactive”; in assay [3], “inactive”; with CD38, CD38 (gene 952) it was “inactive”; with CD40, CD40 (gene 958), “inactive”; with CD69, CD69 (gene 969) it was “inactive”. In addition, the outcome in [4], in [5], in assay [6], in assay [7], in assay [8] and in assay [9] was inactive. In addition, the outcome in assay [10] was inactive.

Consider `CCN(CC)CCO`, for which the outcome in assay [1] is “inactive”; in assay [2], “inactive”; in assay [3] it was “inactive”; in the assay with CD38, CD38 (gene 952), “inactive”; with CD40, CD40 (gene 958), “inactive”; in the assay with CD69, CD69 (gene 969), “inactive”. The result in assay [4], in assay [5], in assay [6], in [7], in assay [8] and in [9] was inactive. Further, the result in assay [10] was inactive.

For orientation: AC50 means the concentration at which the activity in the assay is half-maximal. `COC(=O)Nc1nc2ccccc2[nH]1`: the outcome was “inactive” in [1]; “inactive” in [2]; “inactive” in assay [11]; “inactive” with CD38, CD38 (gene 952); “inactive” in the assay with CD40, CD40 (gene 958); “inactive” with CD69, CD69 (gene 969). Besides, the outcome in assay [4], in assay [5], in [6], in [7] and in assay [8] was inactive. Moreover, the AC50 in assay [3] is 11.3 µM (active); in assay [9], 11.2 µM (active); in assay [10] it was 9.84 µM (active).

As to `CCNS(=O)(=O)C(F)(F)C(F)(F)C(F)(F)C(F)(F)C(F)(F)C(F)(F)C(F)(F)C(F)(F)F`, the outcome in assay [1], in assay [2], in assay [3], in [4], in assay [5] and in assay [6] was inactive. The outcome in assay [7], in assay [8] and in [10] was inactive. In addition, the concentration at half-maximal activity (AC50) was 30 µM (active) in [3]; 19.3 µM (active) and 48.6 µM (active) and 30 µM (active) with CD38, CD38 (gene 952); 12.2 µM (active) and 36.6 µM (active) and 30.4 µM (active) with CD40, CD40 (gene 958); 5.71 µM (active) and 24.7 µM (active) and 20.2 µM (active) with CD69, CD69 (gene 969); 48.7 µM (active) in assay [4]; 30 µM (active) in [5]. Moreover, the AC50 in [6] was 49.1 µM (active); in assay [7], 48 µM (active); in [8], 30 µM (active); in assay [9], 19.3 µM (active) and 45 µM (active) and 23.6 µM (active); in assay [10] it was 43.3 µM (active) and 51.2 µM (active).

Take `Oc1ccccc1Cl`: the outcome in [1] was “inactive”; in [2], “inactive”; in [3], “inactive”; in the assay with CD38, CD38 (gene 952), “inactive”; with CD40, CD40 (gene 958), “inactive”; with CD69, CD69 (gene 969), “inactive”. The result in [4], in assay [5], in assay [6], in assay [7], in assay [8] and in assay [9] was inactive. The result in assay [10] was inactive.
